Test results published in PubChem BioAssay AID720535 (National Center for Advancing Translational Sciences (NCATS), 2013).
Hit rate of the full screen: of about 1,600 compounds, about 420 (26%) were called active. Not shown: some 40% with an inconclusive outcome. This excerpt belongs to a sample that is enriched for actives. A number with no mark means an inactive call. The call rests on the fitted dose curve; in most records, active means well fitted inhibition curve with a large enough effect; inconclusive means small, poorly fitted or top-dose-only effect; inactive means flat fitted curve, though single readings scatter.

experiment: qHTS for Inhibitors of TGF-b: Cytotox Counterscreen for Cherry Picks; details: HepG2 CAGA-GFP viability, ATP luminescence, 18 h, cells stimulated with TGF-beta, 500 pg/mL; series mostly up to 46.1 µM; activity, negative = cytotoxicity: at the top concentration; further: nearly all actives have a fitted effect of over 70% in size
Source text: TGF-b is a main component in the TGF-b signaling pathway which plays diverse roles in cellular and development pathways. TGF-b is mediated by transcription factors called "Smads". Although the Smad-dependent pathway is the primary canonical TGF-b signaling mode, TGF-b1 can also activate alternative signaling pathways, including those involving MAPK (ERK, JNK and p38). This interaction may mediate or enhance Smad-dependent responses, or can exert Smad-independent effects. The complexity of this signaling cascade allows the TGF-b superfamily to perform unique, overlapping or redundant functions. We believe that targeting the TGF-beta pathway at the Smad-transcription factor level may eliminate the consequences of disrupting the entire pathway and offer specificity without affecting other signaling pathways. Smad3 is the primary transducer of TGF-b's signals and Smad3 regulates many functions attributed to TGF-b signaling. We hypothesize that Smad3 inhibitors will selectively eliminate Smad3-specific TGF-beta signals without undesired off-target effects. We aim to identify Smad3-small molecule antagonists using a quantitative high throughput screening (qHTS) approach. A high-throughput assay was developed to screen the NIH Molecular Libraries Small Molecule Repository (MLSMR). This is a cell based assay, where TGF-b is tagged with GFP. This is a counterscreen that evaluates the cytotoxicity of the compounds that were identified as hits in the primary cell-based screen (AID 588855). MH087449NIH Chemical Genomics Center [NCGC] NIH Molecular Libraries Probe Centers Network [MLPCN] MLPCN Grant: MH087449 Assay Submitter (PI): Sushil Rane, National Institute of Diabetes and Kidney Diseases
Suspensions of trypsinized HEPG2 CAGA-GFP cells were dispensed into white, tissue culture-treated, solid 1536-well plates at 5uL/well (1000 cells/well final concentration) in DMEM medium supplemented with 1% FBS. Plates were incubated at 37 degrees C for 2 hours, after which 23 nL of compounds or DMSO were delivered to each well using a pin tool. One uL of recombinant TGF-beta in DMEM (1% FBS) was then dispensed (500 pg/mL final concentration), and plates were incubated at 37 degrees C for 18 hours. Two uL of CellTiter Glo (Promega), a luminescence-based viability reagent, was dispensed, followed by a 10 minute room temperature incubation. The plates were then measured on a PerkinElmer ViewLux plate reader for luminescence (clear filter) using a 5 second exposure. The %Activity was determined from the corrected luminescence values. Wells containing media only (no cells) were used to normalize %Activity of identified toxic compounds; media-only wells corresponded to 100%Activity (complete cell-killing), while DMSO-dosed cell controls were used to normalize 0%Activity (no toxicity). Concentration-response curves were fitted to the signals arising from the resulting luminescence. The concentration-effect curves were then classified based on curve quality (r2), response magnitude and degree of measured activity, and compounds were subsequently categorized based on their curve class.
Potency means the concentration at half of the fitted maximal effect.

Row | Structure (SMILES) | Potency | activity, negative = cytotoxicity
1 | OCCCNc1nccc(-c2cc(Nc3cccc(Cl)c3)ncn2)n1 | 0.651 µM (active) | 
2 | COc1cccc(CNc2nc(NCc3ccccc3OC)nc3ccsc23)c1 | 16.4 µM (active) | 
3 | Cc1cccc2sc(N(CCCN(C)C)C(=O)CCS(=O)(=O)c3ccccc3)nc12 | 18.4 µM (active) | 
4 | COC(=O)COc1cccc2c(=O)n(CC(=O)NCc3ccccc3)ccc12 |  | -2.86%
5 | Fc1cc(F)c2nc(Nc3nc4c(F)cccc4s3)sc2c1 |  | -21.5%
6 | O=c1[nH]c(CCl)nc2cc(-c3ccc(Cl)cc3)sc12 | 23.1 µM (active) | 
7 | Cc1ccc(CN2CC(N3CCC(Cc4ccccc4)CC3)CS2(=O)=O)cc1 (centres undefined) |  | -20.7%
8 | CCOC(=O)C1=C(N)N(c2ccc(C)cc2)C2=C(C(=O)CCC2)C1c1cccs1 (centres undefined) |  | -23.3%
9 | O=C(/C(=C/c1cccc(Cl)c1)c1nc2ccccc2[nH]1)c1ccccc1 | 6.51 µM (active) | 
10 | O=C(Nc1ccc(Cl)cc1)Nc1nnc(/C=C/c2ccccc2)s1 |  | -16.4%
11 | COc1cccc2sc(N(CCCN(C)C)C(=O)CCS(=O)(=O)c3ccccc3)nc12 | 13 µM (active) | 
12 | Clc1ccc2c(c1)C1=C(C(c3ccncc3)O2)C(c2ccc(Br)cc2)n2ncnc2N1 (centres undefined) |  | -17.4%
13 | COc1cc(CC(=O)Nc2nc(-c3ccc(F)c(F)c3)cs2)cc(OC)c1OC | 9.2 µM (active) | 
14 | Cc1ccnc(NC(=O)C2CCN(S(=O)(=O)c3c(C)c(C)cc(C)c3C)CC2)c1 | 11.6 µM (active) | 
15 | CN(c1ccccc1)S(=O)(=O)c1ccc(C(=O)N2CCN(c3ccccc3Cl)CC2)cc1 |  | -8.45%
16 | COc1ccc2nc(N3CCN(C(=O)c4ccc([N+](=O)[O-])o4)CC3)sc2c1 | 23.1 µM (active) | 
17 | COc1ccc(C)cc1S(=O)(=O)N1CCN(S(=O)(=O)c2cc(C(=O)O)ccc2C)CC1 |  | 2.15%
18 | CCCc1cc(-c2n[nH]c(=S)n2CC)c2ccccc2n1 |  | 3.2%
19 | O=C(NC1=CC(=O)c2ccccc2C1=O)c1ccccc1 | 8.2 µM (active) | 
20 | Cc1ccc(S(=O)(=O)Nc2ccc3c(c2)C(=O)N([C@H](C)CO)C[C@@H](C)[C@@H](CN(C)C(=O)Nc2cccc4ccccc24)O3)cc1 |  | -28.8%

Row | Structure (SMILES) | Potency | activity, negative = cytotoxicity
21 | Cc1ccc(S(=O)(=O)Nc2nc3ccccc3nc2N2CCc3ccccc3C2)cc1 |  | -22.6%
22 | Cc1cccc(NC(=O)c2nc(S(=O)(=O)Cc3ccccc3)ncc2Cl)c1 | 4.61 µM (active) | 
23 | O=C(Nc1nnc(S(=O)(=O)N2CCCCCC2)s1)c1cccc(Br)c1 | 7.31 µM (active) | 
24 | COc1cc(NC(=O)c2ccccc2NS(=O)(=O)c2ccc(Cl)s2)cc(OC)c1 | 8.2 µM (active) | 
25 | COc1cc(NC(=O)c2[nH]cnc2C(N)=O)cc(C(=O)Nc2cccc(C(F)(F)F)c2)c1 | 20.6 µM (active) | 
26 | Cn1c(=O)n(C)c2cc(S(=O)(=O)N3CCCc4ccccc43)ccc21 |  | -7.71%
27 | CC1CCc2c(nc3ncnn3c2Nc2ccc(OC(F)(F)F)cc2)C1 (centres undefined) |  | -6.61%
28 | CN(C(=O)c1cccc(NC(=O)Cc2cccc([N+](=O)[O-])c2)c1)C1CCCCC1 |  | -11.1%
29 | c1ccc2cc3c(NCCN4CCOCC4)ccnc3cc2c1 | 18.4 µM (active) | 
30 | Cc1cccc(CS(=O)(=O)c2ncc(Cl)c(C(=O)Nc3ccc(F)cc3)n2)c1 | 10.3 µM (active) | 
31 | FC(F)(F)c1ccccc1Cc1c(-c2ccccc2)nc2c3ccccc3ccn12 |  | -27.2%
32 | Cc1cc(C)cc(N(CC(=O)N2CC=C(c3ccccc3)CC2)S(=O)(=O)c2c(C)noc2C)c1 |  | -22.1%
33 | CN(C)CCNC(=O)c1ccc(Cl)c2cc3ccccc3nc12 | 2.59 µM (active) | 
34 | Cc1ccc(C)c(S(=O)(=O)N2CCN(CC(=O)Nc3ccc([N+](=O)[O-])cc3)CC2)c1 |  | -22.4%
35 | CN(C)c1nc(=Nc2cccc(Cl)c2)ss1 |  | -14.9%
36 | CC(=O)c1cccc(-c2cnc3c(NC=O)cc(-c4ccc(N(C)C)cc4)cn23)c1 |  | -21.9%
37 | CC[C@H]1CN2CCc3cc(OC)c(OC)cc3[C@@H]2C[C@@H]1C[C@H]1NCCc2cc(OC)c(OC)cc21 | 3.66 µM (active) | 
38 | COc1ccc(-c2onc(C)c2-c2ccc3c(c2)OCCO3)c(O)c1 |  | -22.4%
39 | COc1ccc(CC(=O)Nc2ccccc2NC(=O)c2ccco2)cc1OC |  | 8.69%
